CtBP-E1A blk: CtBP/E1A binding inhibition. activity change, % (test concentration not listed). AlphaScreen GST-E1A/His-CtBP binding, 1536-well; stronger effect = lower value. 340,000 tested, 0.49% active; in the data active = activity change below about -65%; inconclusive = mostly about -30% to -63%; also: % is scaled to controls: 0 for no effect and ±100 for the full control effect
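Homogeneous bead-based format: GST-tagged E1A captured on glutathione donor beads, His-tagged CtBP on nickel acceptor beads; compounds precede bead addition by 2 h at 37 °C.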
G9a inh: blocks human histone lysine methyltransferase G9a | Q96KQ7 | G9a H3K9 monomethylation, AlphaScreen, 2 h | Potency, µM (doses to about 102 µM), for the others: at the top dose activity, negative = inhibition, hits mostly inhibitors | 350,000 tested, 8.8% active | AID 504332; also: potency is read from the fitted curve at half-maximal effect; % is scaled to controls: 0 for no effect and ±100 for the full control effect; nearly all actives have a fitted effect of over 75% in size
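AlphaScreen detection with an anti-monomethyl H3K9 antibody quantified product after a 2 h room-temperature reaction containing 500 nM biotinylated H3K9 peptide, 20 µM SAM and 20 nM enzyme, which had been preincubated 15 min with compound.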
HP1b binding inh: blocks HP1-beta chromodomain binding to methylated histone tails; P83916; AlphaScreen HP1-beta / biotin-H3K9me3 peptide binding; Potency, µM (highest dose often 114 µM), without a hit: at the highest dose activity change, negative = inhibition, most hits filed as inhibitors; 390,000 tested, 0.56% active; also: potency is read from the fitted curve at half-maximal effect; nearly all actives have a fitted effect of over 70% in size
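AlphaScreen: HP1-beta (50 nM) preformed 30 min with biotin-H3(1-18)K9me3 peptide (50 nM) in PBS pH 7.4, 0.01% Tween-20. Compound added for 30 min at RT, then streptavidin donor/nickel chelate acceptor beads (10 ug/mL) for 30 min.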
Six1-Eya2 blk: inhibitors of human Six1/Eya2 interaction | Q15475+O00167 | AlphaScreen GST-Six1/His-Eya2 binding, biochemical; stronger effect = lower value | activity change, % (concentration not given with the values) | 360,000 tested, 0.56% active | AID 651725; in the data active = activity change below about -65%; inconclusive = mostly about -30% to -63%; also: % is scaled to controls: 0 for no effect and ±100 for the full control effect
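Six1/Eya2 binding was read as AlphaScreen signal after compounds were pinned into GST-Six1 plus His-tagged Eya2 (5X stock 250/500 nM) in pH 8.0 Tris/NaCl/TCEP buffer, beads added, then incubated 1 h, 37 C, dark.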
JMJD2A Tudor inh: inhibitors of human JMJD2A Tudor domain | AlphaScreen JMJD2A-Tudor / H3K4me3 peptide binding | Potency, µM (top dose mostly 114 µM), for the others: at the top dose activity change, negative = inhibition, usual class: inhibitors | 390,000 tested, 4.4% active | AID 504339; also: potency is read from the fitted curve at half-maximal effect; % is scaled to controls: 0 for no effect and ±100 for the full control effect; nearly all actives have a fitted effect of over 50% in size
BAZ2B block: BAZ2B (human) inhibition | Q9UIF8 | AlphaScreen BAZ2B-H3K14Ac peptide displacement | Potency, µM (doses to about 114 µM), without a hit: top-dose activity change, negative = inhibition, usual class: inhibitors | 360,000 tested, 4.4% active | AID 504333; also: potency is read from the fitted curve at half-maximal effect; % is scaled to controls: 0 for no effect and ±100 for the full control effect; nearly all actives have a fitted effect of over 60% in size
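AlphaScreen luminescence quantifies BAZ2B engagement of H3K14Ac peptide; the protein and biotinylated peptide are both at 50 nM final, buffer PBS pH 7.4 with 0.01% Tween-20, all steps at room temperature.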
An asterisk follows results filed as active; ? = inconclusive; . = no result shown; [ ] = remark or other dose. Sampled rows, rich in hits. Any-hit rate of the full collection: about 10%. Unless noted, calls follow the shape of the dose curve; as a rule, active = well fitted inhibition curve with a large enough effect; inconclusive = small, poorly fitted or top-dose-only effect; inactive = no such curve, though single readings can be large or run the other way.

SMILES | CtBP-E1A blk | G9a inh | HP1b binding inh | Six1-Eya2 blk | JMJD2A Tudor inh | BAZ2B block
C[C@@H]1O[C@@H](Oc2c(-c3cc(O)c(O)c(O)c3)oc3cc(O)cc(O)c3c2=O)[C@H](O)[C@H](O)[C@H]1O | -5.1 | 44.7µM* | ? | -20.5 | 31.6µM* | 50.1µM*
CCc1nc2c(OCc3ccc4c(c3)OCO4)cccn2c1N(C=O)Cc1ccc(OC)cc1 | -15.5 | . | . | -13.6 | . | .
Cc1ccc(C(CCNC(C)c2cccs2)c2ccco2)cc1 (centres undefined) | -16.1 | -2.1% | 9.4% | -3.1 | -25.8% | -29.5%
Cc1ncc([N+](=O)[O-])n1Cc1cccc(F)c1 | 2.5 | 2.6% | 24.8% | 3.6 | -9.9% | -12.7%
CC[n+]1c(/C=C(\C)SC)sc2ccccc21 | 1.4 | 79.4µM* | 33.7% | 0.4 | ? | 79.4µM*
CC1S/C(=N/N=C/c2cccc([N+](=O)[O-])c2)NC1=O (centres undefined) | . | 12.6µM* | 7.8% | -22.3 | -35.9% | ?
N=c1n(CCN2CCCCC2)c2ccccc2n1CC(O)c1cccc(Br)c1 (centres undefined) | -4.1 | 50.1µM* | 31.8% | -4.9 | -19.5% | -10.1%
CN1CCN(S(=O)(=O)Cc2ccccc2Cl)CC1 | -0.4 | 7.1% | 33.2% | 1.4 | 1.8% | -0.4%
Cc1ccc(N=C2NC(=O)/C(=C\c3ccco3)S2)cc1 | -0.3 | ? | -20.9% | -23.2 | ? | 39.8µM*
O=C1C(=Nc2cccc(Cl)c2)CC(c2ccc(Cl)cc2)N1c1cccc(Cl)c1 (centres undefined) | . | -48.4% | 32.3% | 6.5 | -13.0% | -19.3%
O=C(Nc1nnc(S(=O)(=O)N2CCc3ccccc32)s1)c1cccc(Cl)c1 | . | -40.2%[59 µM] | 5.5% | . | -19.7% | ?
C=C(C)C(=O)Nc1cccc(C2=NOC3(C2)C[C@@H](C(N)=O)N(C(=O)c2ccc(OC)cc2)C3)c1 (some centres undefined) | . | ? | 3.16µM* | -22.5 | 2.82µM* | 1.78µM*
O=C(N/C(=C\c1cccc([N+](=O)[O-])c1)C(=O)N1CCCCC1)c1cccs1 | 0.6 | 10.2%[12.7 µM] | 8.6% | 2.0 | -24.6% | 0.1%
Cn1nnnc1NC(=O)c1ccccc1Cl | -3.5 | 39.8µM* | 37.0% | -4.2 | ? | 50.1µM*
O=C(Nc1c2c(nn1-c1cccc(Cl)c1)CS(=O)C2)c1ccc2c(c1)OCO2 (centres undefined) | 12.0 | ? | 39.6% | 0.6 | 1.5% | -1.5%
COc1cc(C=Nc2cccc(C)c2)c(O)c([N+](=O)[O-])c1 | -21.8 | -20.6%[59 µM] | -31.9% | 0.0 | ? | 50.1µM*
Fc1cccc(Cl)c1Cn1nnc2c(NCc3ccncc3)ncnc21 | 2.9 | . | 41.6% | 0.0 | -3.5% | -3.1%
CNC(=O)NC(=S)NC(=O)c1ccc(OC)cc1 | 8.0 | 16.2%[12.7 µM] | 13.9% | -1.6 | 15.8µM* | -34.7%
CCCCn1nnc(NC(=S)NC(=O)c2cccs2)n1 | 8.3 | 10µM* | -26.8% | 2.1 | ? | -2.5%
O=C(NCCCN1CCCC1=O)c1ccc2c(=O)n(-c3ccc(F)cc3)c(=S)[nH]c2c1 | . | 31.6µM* | . | . | . | -14.5%
CCn1cnc2cc(NCc3ccccc3Cl)ccc21 | -16.3 | 44.7µM* | ? | -19.5 | ? | ?
CS(=O)(=O)NCCn1ccc2ccccc21 | . | ? | 13.4% | 17.3 | ? | .
CCc1nc2ccc(C(=O)NCc3ccc(SC)cc3)cc2nc1CC | . | -1.2%[59 µM] | 32.6% | . | -6.3% | -1.8%
CSCCC(NC(=O)c1ccc(Cl)cc1Cl)C(=O)N(C)Cc1nc2ccccc2c(=O)[nH]1 (centres undefined) | -12.2 | ? | 17.5% | -18.6 | -26.0% | -29.7%
Oc1ccc(C=Nc2ccc(N3CCOCC3)cc2)c(O)c1 | 0.4 | 1.58µM* | ? | 6.7 | 22.4µM* | ?
Cc1cc(C)n(C(=O)CNC(=O)c2ccco2)n1 | 5.5 | 70.8µM* | 19.7% | 3.2 | -24.4% | 2.6%
O=C(COc1ccc(Cl)cc1Br)Nc1ccncc1 | 9.5 | 30.9%[59 µM] | 28.2% | 4.2 | -12.6% | 10.3%[0.457 µM]
COc1ccc2c(c1)CC/C(=C\c1ccc(OC)c(Cn3nc(C)cc3C)c1)C2=O | -15.1 | ? | 1.1% | -12.3 | 89.1µM* | ?

Screening data as filed in PubChem.
